This is part of a sample that, as a whole, favours compounds with a hit. Of some 83,000 tested, about 20% had one in any assay.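 Cells were grown in 96-well plates and exposed to the test compound at a single concentration for 48 hours; results are reported as percent growth, with values below 10 considered active.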 Unmarked numbers belong to inactive results. Active and inactive are the calls of the source.

Test systems include SR leukemia; RPMI-8226 leukemia; OVCAR-8 ovarian; OVCAR-5 ovarian; OVCAR-4 ovarian; IGROV1 ovarian; OVCAR-3 ovarian; HS 578T breast; NCI/ADR-RES ovarian; SK-OV-3 ovarian.
Holding throughout (test): NCI-60 one-dose screen, 48 h (100 = growth as untreated, 0 = no growth, -100 = all killed)
Conditions in all cases: 10 µM unless noted

`CC(=O)Nc1ccc(S(=O)(=O)n2ccc(-c3ccc4c(c3)CCC(C)(C)O4)n2)cc1`: the growth in the assay on SR leukemia is 56.4%; in the assay on RPMI-8226 leukemia it was 43.7%; in the assay with OVCAR-8 ovarian, 69.4%; in the assay with OVCAR-5 ovarian, 96.3%; in the assay on OVCAR-4 ovarian, 46.2%; in the assay on IGROV1 ovarian it was 68%. In addition, the figures for the growth with OVCAR-3 ovarian, with HS 578T breast and in the assay on NCI/ADR-RES ovarian were 74.4%, 102% and 56.9%, respectively.

In the case of `Cc1nc2ncccc2nc1Nc1ccc(S(=O)(=O)Nc2ccccn2)cc1`, the growth in the assay on SR leukemia was 92.2%; with RPMI-8226 leukemia it was 84.5%; in the assay on OVCAR-8 ovarian, 93.6%; in the assay with OVCAR-5 ovarian, 103%; in the assay with OVCAR-4 ovarian, 102%; with SK-OV-3 ovarian it was 89.1%. Further, the growth is 72.6% in the assay on IGROV1 ovarian, 92.9% in the assay on HS 578T breast and 98.2% in the assay on NCI/ADR-RES ovarian.

With `ClC(Cl)c1nc(-c2cccnc2)n2nc(-c3ccccc3)cc2n1`, the growth in the assay on SR leukemia was 13.4%; in the assay with RPMI-8226 leukemia, 33.2%; with OVCAR-8 ovarian, 27.7%; in the assay with OVCAR-5 ovarian, 7.66% (active); in the assay with OVCAR-4 ovarian it was 9.31% (active); in the assay on IGROV1 ovarian, 13.9%. Further, the growth in the assay on OVCAR-3 ovarian was -47.5% (active); with HS 578T breast, 51.6%; with NCI/ADR-RES ovarian it was -11.2% (active).

As to `COc1ccc(Nc2ncccc2C(=O)NCc2cn(Cc3cccc(Oc4ccccc4)c3)nn2)c(OC)c1`, the growth in the assay with SR leukemia is 30.3%; with RPMI-8226 leukemia, 35.5%; in the assay with OVCAR-8 ovarian, 43.4%; in the assay with OVCAR-5 ovarian it was 51.1%; in the assay with OVCAR-4 ovarian it was 54.9%; in the assay on SK-OV-3 ovarian it was 21.6%. Also, the growth in the assay on IGROV1 ovarian was 48%; with OVCAR-3 ovarian, -57.8% (active); in the assay on HS 578T breast, 15.3%; with NCI/ADR-RES ovarian it was -10% (active).

`C=C1CCC2C3(C)COC(c4c(OC)cccc4OC)OC3CCC2(C)C1C/C=C1/C(=O)OCC1O` (stereo not drawn): the growth in the assay with SR leukemia was 34.7%; in the assay on RPMI-8226 leukemia it was -53.5% (active); in the assay with OVCAR-8 ovarian, 29.5%; in the assay on OVCAR-5 ovarian it was 49.3%; in the assay on OVCAR-4 ovarian it was 41.3%; in the assay with SK-OV-3 ovarian, 71.6%. Moreover, the growth was 26.9% in the assay with IGROV1 ovarian and 30.9% in the assay on NCI/ADR-RES ovarian.

As for `CNc1ccc(Br)c2c1C(=O)c1ccccc1C2=O`, the growth in the assay on SR leukemia is 101%; in the assay with RPMI-8226 leukemia, 87.8%; with OVCAR-8 ovarian, 105%; in the assay with OVCAR-5 ovarian it was 111%; with OVCAR-4 ovarian it was 100%; with SK-OV-3 ovarian it was 112%. Further, the growth in the assay on IGROV1 ovarian was 99.1%; in the assay on OVCAR-3 ovarian it was 121%; in the assay with HS 578T breast, 107%; in the assay on NCI/ADR-RES ovarian, 103%.

Consider `Cc1ccc(Cc2c(C=O)nc(N)[nH]c2=O)c2ccccc12`, for which the growth in the assay on SR leukemia was 63.5%; with RPMI-8226 leukemia, 99.6%; in the assay with OVCAR-8 ovarian it was 89.6%; with OVCAR-5 ovarian, 117%; with OVCAR-4 ovarian, 97.6%; with SK-OV-3 ovarian, 96.6%. For the same molecule, the growth is 106% with IGROV1 ovarian, 109% in the assay with HS 578T breast and 103% with NCI/ADR-RES ovarian.

On to `O=[N+]([O-])c1cc(Cl)c2[nH]c3c(Cl)cc([N+](=O)[O-])cc3c2c1`, for which the growth in the assay with SR leukemia is 2.53% (active); in the assay on RPMI-8226 leukemia, 3.11% (active); with OVCAR-8 ovarian, -2.33% (active); in the assay with OVCAR-5 ovarian it was 9.08% (active); in the assay with OVCAR-4 ovarian it was -24.8% (active); in the assay with SK-OV-3 ovarian, -11.9% (active). Further, the results for the growth in the assay on IGROV1 ovarian, with OVCAR-3 ovarian and in the assay on NCI/ADR-RES ovarian were 9.12% (active), 16.8% and 6.85% (active), respectively.

Consider `COc1ccc(C(=O)n2nc(/C=C/c3ccc(O)c(OC)c3)cc2/C=C/c2ccc(O)c(OC)c2)cc1`, for which the growth in the assay with SR leukemia is -9.23% (active); with RPMI-8226 leukemia, -27.3% (active); with OVCAR-8 ovarian, -5.24% (active); with OVCAR-5 ovarian, -18.8% (active); in the assay on OVCAR-4 ovarian, -7.85% (active); in the assay with IGROV1 ovarian, 12.8%. The growth in the assay on OVCAR-3 ovarian is 1.05% (active); in the assay on HS 578T breast, 0.538% (active); with NCI/ADR-RES ovarian, 26%.

On to `Nc1nc(-c2ccccc2)c(CCCOc2ccc(NC(=O)CBr)cc2)c(=O)[nH]1`, for which the growth with SR leukemia is 117%; with RPMI-8226 leukemia, 112%; in the assay on OVCAR-8 ovarian, 98.3%; with OVCAR-5 ovarian it was 104%; in the assay on OVCAR-4 ovarian it was 92.1%; with SK-OV-3 ovarian, 125%. Further, the figures for the growth in the assay with IGROV1 ovarian, in the assay on HS 578T breast and with NCI/ADR-RES ovarian were 125%, 99.1% and 106%, respectively.

With `CCCCN(CCCC)C(=N)c1ccnc2ccccc12`, the growth in the assay on SR leukemia was 92.7%; with RPMI-8226 leukemia, 83.1%; in the assay on OVCAR-8 ovarian, 110%; with OVCAR-5 ovarian, 104%; with OVCAR-4 ovarian it was 94%; in the assay with SK-OV-3 ovarian, 112%. Moreover, the growth is 98.3% in the assay on IGROV1 ovarian, 104% in the assay on OVCAR-3 ovarian and 110% in the assay on NCI/ADR-RES ovarian.

With `NC(=S)N/N=C1\CCCC(C(F)(F)F)C1` (stereo not drawn), the growth in the assay on SR leukemia is 78.7%; in the assay with RPMI-8226 leukemia, 71.1%; in the assay with OVCAR-8 ovarian it was 84.5%; in the assay with OVCAR-5 ovarian it was 103%; in the assay on OVCAR-4 ovarian, 97.7%; with SK-OV-3 ovarian, 108%. Also, the growth is 13.7% with IGROV1 ovarian, 111% with HS 578T breast and 87.7% in the assay on NCI/ADR-RES ovarian.

On to `Cc1ccc(-c2cc3nc(C(Cl)Cl)nc(-c4cccnc4)n3n2)cc1`, for which the growth in the assay on SR leukemia is 14.6%; in the assay with RPMI-8226 leukemia it was 16.5%; in the assay on OVCAR-8 ovarian, 22.7%; in the assay on OVCAR-5 ovarian it was 24.2%; with OVCAR-4 ovarian it was 9.57% (active); in the assay with IGROV1 ovarian it was 33.6%. Moreover, the growth is -40.7% (active) with OVCAR-3 ovarian, 28.3% with HS 578T breast and -3.44% (active) with NCI/ADR-RES ovarian.

For the molecule `C=C1C(=O)O[C@H]2[C@H]1CC/C(Cn1cc(-c3cccc(Cl)c3)nn1)=C\CC[C@@]1(C)O[C@@H]21`, the growth with SR leukemia is -3.12% (active); in the assay with RPMI-8226 leukemia, -34% (active); in the assay on OVCAR-8 ovarian, -43.7% (active); with OVCAR-5 ovarian, -36.7% (active); in the assay with OVCAR-4 ovarian, -71.3% (active); in the assay with SK-OV-3 ovarian it was 80.8%. The growth was -50.4% (active) in the assay with IGROV1 ovarian, -92.8% (active) in the assay with OVCAR-3 ovarian, -0.629% (active) with HS 578T breast and 10.7% with NCI/ADR-RES ovarian.

With `S=c1[nH]nc(-c2cc3ccc2CCc2ccc(cc2)CC3)n1-c1ccccc1`, the growth in the assay with SR leukemia is 96.6%; with RPMI-8226 leukemia, 94.5%; in the assay on OVCAR-8 ovarian it was 102%; with OVCAR-5 ovarian it was 103%; with OVCAR-4 ovarian, 83.1%; in the assay with SK-OV-3 ovarian it was 111%. The growth is 100% in the assay with IGROV1 ovarian, 104% with OVCAR-3 ovarian, 116% with HS 578T breast and 99.8% with NCI/ADR-RES ovarian.

The values above are taken from PubChem BioAssay (NCI).
